Bioassay records (PubChem)
A selection: hits, their analogues and other compounds. The true share with any hit is near 19%.
HT1080 IDH1KD tx: qHTS for induction of synthetic lethality in tumor cells producing 2HG: qHTS for the HT-1080-IDH1KD cell line | HT-1080 IDH1 knockdown viability, ATP luminescence, 48 h | Potency, µM (titrated, usually from 46.1 µM), most hits filed as cytotoxic | 360,000 compounds, 2% hits | AID 686971, 2013
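Knockdown cells (IDH1KD HT-1080) received compounds 2 h after plating at 750 cells/well and were kept 48 h at 37 °C in 5% FBS RPMI. A CellTiter-Glo luminescence read gave % activity for curve fitting.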
ELG1 repair inh: qHTS screen for small molecules that inhibit ELG1-dependent DNA repair in human embryonic kidney (HEK293T) cells expressing luciferase-tagged ELG1; HEK293T ELG1-luciferase reporter, luminescence, 16 h; DNA damage induced by 5-fluorouridine; Potency, µM (titrated, usually from 46.1 µM), actives largely listed as inhibitors; 330,000 compounds, 2.3% hits; AID 504467, 2011; also: nearly all actives have a fitted effect of over 55% in size
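Cells (2,000 per well) received 5-fluorouridine plus test compound or DMSO and were incubated 16 hr at 37 °C, 5% CO2. Luciferase activity was read by luminescence 30 min after ONE-Glo addition; signal suppression marked inhibition of damage-induced ELG1 function.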
TDP1 cell noCPT: qHTS for Inhibitors of human tyrosyl-DNA phosphodiesterase 1 (TDP1): qHTS in cells in absence of CPT | DT40 Tdp1-/- hTDP1 cells, no CPT, ATP luminescence, 48 h | Potency, µM (series often up to 46.2 µM), usual class: inhibitors | 420,000 compounds, 15% hits | AID 686978, 2013; also: nearly all actives have a fitted effect of over 55% in size
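Growth of hTDP1-complemented DT40 Tdp1-knockout cells is measured by ATP luminescence after at least 48 hr compound exposure at 37 °C, with DMSO substituting for the 20 nM CPT used in the parallel screen.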
IL-1B inflam inh: qHTS for Inhibitors of Inflammasome Signaling: IL-1-beta AlphaLISA Primary Screen; THP-1 LPS/ATP IL-1B secretion, AlphaLISA, 16 h; hits give low values; activity change, % at 57.5 µM; 360,000 compounds, 4.7% hits; AID 743279, 2014; in the data active = activity change below about -50%; inconclusive = mostly about -30% to -49%
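THP-1 cells pretreated 1 hr with compounds (up to 57.5 uM final), then stimulated with LPS (250 ng/mL final) plus ATP (1.25 mM final); secreted IL-1B measured by AlphaLISA after 16 hr, decreased signal indicating inhibition.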
HT1080NT lethal: qHTS for induction of synthetic lethality in tumor cells producing 2HG: qHTS for the HT-1080-NT fibrosarcoma cell line | 360,000 compounds, 1.6% hits | Potency, µM (highest dose often 46.1 µM), actives largely listed as cytotoxic | AID 686970, 2013 | HT-1080-NT fibrosarcoma viability, CellTiter-Glo ATP luminescence, 48 h;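 also: NT is the 2HG producing partner of a matched IDH1 knockdown line; nearly all actives have a fitted effect of over 55% in size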
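Viability by CellTiter-Glo luminescence after 48 h compound exposure at 37C of HT-1080-NT cells (750/well, RPMI, 5% FBS). % activity scaled between DMSO wells and medium-only wells, then curve-fitted and categorized by curve class.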
DT40 TDP1 CPT: qHTS for Inhibitors of human tyrosyl-DNA phosphodiesterase 1 (TDP1): qHTS in cells in presence of CPT; chicken DT40 Tdp1-/-;hTDP1 cells + 20 nM CPT, ATP luminescence, 48 h; 420,000 compounds, 12% hits; Potency, µM (series often up to 46.2 µM), most hits filed as inhibitors; also: nearly all actives have a fitted effect of over 55% in size
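Chicken DT40 Tdp1-/- cells stably complemented with human TDP1 were seeded at 400 cells/well in medium containing 20 nM camptothecin, exposed to pin-transferred compounds, and grown at 37 °C for at least 48 hr. Viability was read as ATP luminescence.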
A number is an active result; i = inactive; ? = inconclusive; nt = no result shown; ! = not active in a repeat. Unless noted, calls follow the shape of the dose curve; as a rule, active = well fitted curve in the direction sought with a large enough effect; inconclusive = small, poorly fitted or top-dose-only effect, or another doubt; inactive = no such curve, though single readings can be large; an effect the other way counts as inactive or inconclusive.

SMILES	HT1080 IDH1KD tx	ELG1 repair inh	TDP1 cell noCPT	IL-1B inflam inh	HT1080NT lethal	DT40 TDP1 CPT
COc1cccc(Cn2c(=O)c(-c3cccc(C#N)c3)nc3cnc(OC)nc32)c1	nt	nt	i	nt	nt	i
CC(C)Cn1c(-c2ccc(Br)o2)n[nH]c1=S	i	i	?	i	i	i
COc1cc2c(cc1OC)CN(CC(=O)Nc1ccccc1C(=O)NCc1ccccc1)CC2	i	23.1µM	14.6µM	i	i	29.1µM
CC(C)COC(=O)NCCCOC(=O)Nc1ccccc1	i	i	?	i	i	?
NNC(=O)c1oc2ccccc2c1-n1cccc1	4.11µM	?	?	i	4.61µM	i
COc1ccc(/C=C2/SC(=S)NC2=O)cc1OCc1ccccc1	i	?	i	i	i	?
O=C(CNc1cccc(C(F)(F)F)c1)N/N=C/c1cccc(Br)c1	i	i	?	i	i	18.4µM
O=C(COc1ccc(F)cc1)OCc1cc(=O)n2nc(C3CCCCC3)sc2n1	nt	nt	i	nt	nt	i
Cc1cc(N2CCCCC2)nc2ccc(NC(=O)c3ccc(F)cc3)cc12	nt	nt	15µM	nt	nt	21µM
CC1CC2C(C(O)C[C@]3(C)C2CC[C@]3(O)C(=O)CO)[C@]2(C)C=CC(=O)C=C12 (stereo not given in full)	nt	nt	i	nt	nt	i
C[C@H]1CCCCO[C@@H](CN(C)S(=O)(=O)c2ccc(F)cc2)[C@@H](C)CN([C@@H](C)CO)C(=O)c2cc(NC(=O)Nc3ccc4c(c3)OCO4)ccc2O1	i	nt	9.2µM	i	i	18µM
Cc1ccc(NC(=O)CC(C)S(=O)(=O)c2ccc3c(c2)NC(=O)CO3)cc1C (stereo not given)	i	i	?	i	i	?
Cc1c(/C=N/NC(=O)CNc2ccccc2)c2ccccn2c1C(=O)c1ccncc1	i	18.4µM	i	i	i	i
Cc1ccc(CNC(=O)CN2N=C(c3ccccc3)CCC2=O)cc1	nt	nt	i	nt	nt	i
CC(=O)Nc1ccc(S(=O)(=O)Nc2ccc(-n3cnnn3)cc2)cc1	i	i	?	i	i	i
Cc1cc(=O)oc2cc(OCC(=O)NCc3ccccn3)ccc12	i	?	i	i	i	i
Cc1ccc2nc(SCC(=O)Nc3cc([N+](=O)[O-])ccc3F)[nH]c2c1	i	?	?	i	i	18µM
CCOC(=O)C1CCN(c2ncnc3c2oc2ccccc23)CC1	i	?	16µM	i	?	?
Cc1ccc2oc3c(c(=O)c2c1)C(c1ccc(F)cc1)N(Cc1ccc2c(c1)OCO2)C3=O (stereo not given)	nt	nt	i	nt	nt	i
CC(C)NC(=O)N(C)C[C@H]1Oc2cc(C#Cc3ccc(F)cc3)ccc2S(=O)(=O)N([C@H](C)CO)C[C@H]1C	i	nt	?	i	i	23µM
CC1(C(=O)NCc2ccccc2)CSCC(=O)N1Cc1cccc(C(F)(F)F)c1 (stereo not given)	i	nt	?	i	i	18µM
COc1ccc(NS(=O)(=O)c2ccc3[nH]c4c(c3c2)CCCCC4)cc1	nt	nt	23µM	nt	nt	16µM
CN1CCN(c2ncnc3c2ncn3[C@H]2CN(Cc3ccco3)C[C@@H](CO)O2)CC1	i	nt	i	i	i	i
Cc1cncc(NCc2ccc3c(c2)OCO3)n1	i	nt	?	i	i	i
COc1ccccc1-c1cc(NC(=O)COc2ccccc2Cl)n(-c2ccccc2)n1	nt	nt	i	nt	nt	i
SMILES	HT1080 IDH1KD tx	ELG1 repair inh	TDP1 cell noCPT	IL-1B inflam inh	HT1080NT lethal	DT40 TDP1 CPT
COc1ccc(CC(=O)Nc2ccc(-c3nc4cc(C)ccc4o3)c(O)c2)cc1OC	i	?	?	i	i	?
COc1ccc(-c2oc3ncn4nc(-c5ccccc5Cl)nc4c3c2-c2ccc(OC)cc2)cc1	nt	nt	i	nt	nt	i
CC(C)c1ccc(C(O)c2nc3ccccc3n2C)cc1 (stereo not given)	i	i	21µM	i	i	21µM
Clc1ccc(-c2nnc(CSc3nnc(-c4cccs4)n3Cc3ccccc3)o2)cc1	?	i	2.91µM	i	i	6.51µM
COc1ccc(N(Cc2cccs2)C(=O)COc2cccc(C)c2C)cc1	nt	nt	18.4µM	nt	nt	?
Cc1ccc(-c2[nH]ncc2C(=O)c2ccccc2C)c(O)c1	i	?	i	i	i	i
Cc1cccc(C)c1NC(=O)Cn1c(=O)c2cccn2c2ccccc21	i	i	i	i	i	?
Cc1c(O)cccc1C(=O)N[C@@H](CSc1ccccc1)[C@H](O)CN1C[C@H]2CCCC[C@H]2C[C@H]1C(=O)NC(C)(C)C	18µM	i	23µM!	?	13µM	9.2µM!
COC(=O)c1n[nH]n(-c2ccccc2)c1=O	nt	nt	i	nt	nt	i
CCOc1ccc2c(c1)n([O-])c1c([n+]2=O)CCCC1	i	?	?	i	i	13µM
Cc1nc2cc(C(=O)N3c4ccccc4CC3C)ccc2s1 (stereo not given)	13µM	i	16µM	i	12µM	?
CCOc1ccccc1-n1nnnc1SCC(=O)NC(=O)NCc1ccco1	i	26µM	?	i	i	?
Nc1nnc(N)c2ccccc12	i	i	i	i	i	i
Cc1cccc2c1-c1sc(C(=O)N(C)c3cccc(C(F)(F)F)c3)cc1CO2	nt	nt	23.1µM	nt	nt	?
O=C(Nc1ccccc1N1CCCC1)C1CCN(C(=O)c2ccc(Cl)cc2)CC1	i	i	?	?	i	?
O=C(c1ccccc1-c1nc(-c2ccc(F)cc2)no1)N1CCCC1	i	i	23µM	i	i	?
Cc1nc(-c2ccc(C(=O)N3CCCC3)cc2)cs1	i	?	i	i	i	i
Cc1ccc(C)c(N(CC(=O)NC2CCCC2)C(=O)c2cc3cc4cccc(C)c4nc3s2)c1	i	?	?	i	i	?
O=C(Nc1cccc2ccccc12)C1CCCC1	i	i	i	i	i	i
